Among all 5,500 compounds or so, about 2,000 (36%) were called active. Inconclusive results (about 18%) are left out. Rule as the data show it: active = normalized growth mostly below about 0.91 (no sharp cut-off); inconclusive = no clear call, values can overlap the other calls; inactive = mostly above about 0.92. The list shows a part of the results.
Assay: chemical genetic growth profiling, strain panel (AID 1159580);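 also: tested at 20 µM; growth read once vehicle control cultures reached saturation at 30 °C; 1 = growth at the plate median or of vehicle wells; lower values mean less growth of the strain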
Settings: S. cerevisiae deletion strains, growth OD

Measured: normalized growth

S=C(NNc1ccccc1)Nc1cc(Cl)ccc1Cl
inactive: locus YAR019C, strain CDC15, stronger effect = lower value 0.963 | locus YBL105C, strain PKC1, stronger effect = lower value 0.958 | locus YBR135W, strain CKS1, stronger effect = lower value 0.96 | locus YBR136W, strain MEC1, stronger effect = lower value 0.962 | locus YBR160W, strain CDC28, stronger effect = lower value 0.963 | locus YDL017W, strain CDC7, stronger effect = lower value 0.962 | locus YDL028C, strain MPS1, stronger effect = lower value 0.97 | locus YDL101C, strain DUN1, stronger effect = lower value 0.963 | locus YDL108W, strain KIN28, stronger effect = lower value 0.974 | locus YDL132W, strain cdc53, stronger effect = lower value 0.959 | locus YDL214C, strain PRR2, stronger effect = lower value 0.953 | locus YDR052C, strain DBF4, stronger effect = lower value 0.966 | locus YDR054C, strain cdc34, stronger effect = lower value 0.939 | locus YDR226W, strain ADK1, stronger effect = lower value 0.985 | locus YDR477W, strain SNF1, stronger effect = lower value 0.945 | locus YER123W, strain YCK3, stronger effect = lower value 0.921 | locus YER133W, strain GLC7, stronger effect = lower value 0.958 | locus YFL009W, strain cdc4, stronger effect = lower value 0.974 | locus YFL029C, strain CAK1, stronger effect = lower value 0.95 | locus YFR003C, strain YPI1, stronger effect = lower value 0.961 | locus YFR019W, strain FAB1, stronger effect = lower value 1 | locus YFR028C, strain CDC14, stronger effect = lower value 0.965 | locus YGR040W, strain KSS1, stronger effect = lower value 0.94 | locus YGR052W, strain FMP48, stronger effect = lower value 1.02 | locus YGR092W, strain DBF2, stronger effect = lower value 0.726 | locus YHR030C, strain SLT2, stronger effect = lower value 0.853 | locus YHR079C, strain IRE1, stronger effect = lower value 0.909 | locus YHR082C, strain KSP1, stronger effect = lower value 0.935 | locus YHR205W, strain SCH9, stronger effect = lower value 0.938 | locus YIL147C, strain SLN1, stronger effect = lower value 0.965 | locus YJL095W, strain BCK1, stronger effect = lower value 0.918 | locus YJL128C, strain PBS2, stronger effect = lower value 0.967 | locus YJL157C, strain FAR1, stronger effect = lower value 0.947 | locus YJR016C, strain ILV3, stronger effect = lower value 0.961 | locus YJR066W, strain TOR1 (second series), stronger effect = lower value 0.934 | locus YJR066W, strain TOR1, stronger effect = lower value 0.894 | locus YKL048C, strain ELM1, stronger effect = lower value 0.951 | locus YKL067W, strain YNK1, stronger effect = lower value 0.976 | locus YKL101W, strain HSL1, stronger effect = lower value 0.957 | locus YKL193C, strain SDS22, stronger effect = lower value 0.955 | locus YKL203C, strain TOR2, stronger effect = lower value 1 | locus YLR113W, strain HOG1, stronger effect = lower value 0.874 | locus YLR133W, strain CKI1, stronger effect = lower value 0.955 | locus YLR403W, strain SFP1, stronger effect = lower value 0.936 | locus YML070W, strain DAK1, stronger effect = lower value 0.948 | locus YMR001C, strain CDC5, stronger effect = lower value 0.959 | locus YMR205C, strain PFK2 (second series), stronger effect = lower value 0.98 | locus YMR277W, strain FCP1, stronger effect = lower value 0.957 | locus YNL006W, strain LST8, stronger effect = lower value 0.971 | locus YNL020C, strain ARK1, stronger effect = lower value 0.964 | locus YNL161W, strain CBK1, stronger effect = lower value 0.956 | locus YNL183C, strain NPR1, stronger effect = lower value 0.957 | locus YNL207W, strain RIO2, stronger effect = lower value 0.946 | locus YNL222W, strain SSU72, stronger effect = lower value 0.957 | locus YNL307C, strain MCK1 (second series), stronger effect = lower value 0.914 | locus YOL078W, strain AVO1, stronger effect = lower value 0.958 | locus YOL136C, strain PFK27, stronger effect = lower value 0.953 | locus YOR061W, strain CKA2, stronger effect = lower value 0.909 | locus YOR119C, strain RIO1, stronger effect = lower value 0.958 | locus YOR231W, strain MKK1, stronger effect = lower value 0.928 | locus YOR329C, strain SCD5, stronger effect = lower value 0.952 | locus YPL031C, strain PHO85, stronger effect = lower value 0.925 | locus YPL153C, strain RAD53, stronger effect = lower value 0.922 | locus YPL204W, strain HRR25, stronger effect = lower value 0.938 | locus YPL209C, strain IPL1, stronger effect = lower value 0.964 | locus YPL256C, strain CLN2, stronger effect = lower value 0.893 | locus YPR025C, strain CCL1, stronger effect = lower value 0.96 | locus YPR106W, strain ISR1, stronger effect = lower value 0.964 | locus YPR111W, strain DBF20, stronger effect = lower value 0.973 | strain NNK1, stronger effect = lower value 0.964 | strain TSCII, stronger effect = lower value 0.957

NC(CCCP(=O)(O)O)C(=O)O (stereo unspecified)
inactive: locus YAL013W, strain DEP1, stronger effect = lower value 0.993 | locus YAL040C, strain CLN3, stronger effect = lower value 1.01 | locus YCL061C, strain MRC1 (second series), stronger effect = lower value 1 | locus YDR363W, strain ESC2, stronger effect = lower value 1.09 | locus YER002W, strain NOP16, stronger effect = lower value 0.993 | locus YGR078C, strain PAC10, stronger effect = lower value 1.02 | locus YMR263W, strain SAP30, stronger effect = lower value 1 | locus YMR307W, strain GAS1, stronger effect = lower value 0.982 | locus YNL175C, strain NOP13, stronger effect = lower value 1.01 | locus YNL197C, strain WHI3, stronger effect = lower value 1 | locus YNL224C, strain SQS1, stronger effect = lower value 1.02 | locus YNL322C, strain KRE1, stronger effect = lower value 1 | locus YOR083W, strain WHI5 (second series), stronger effect = lower value 1.01 | locus YPL055C, strain LGE1, stronger effect = lower value 0.977 | locus YPL241C, strain CIN2, stronger effect = lower value 0.993

Source: PubChem BioAssay AID1159580 (chemical genetic matrix, 2015)
